Results on 17 compounds are retold here after PubChem BioAssay.

The test system of experiment [1] is Human papillomavirus type 1a protein E7 (residues 44-93). As to the kind of experiment: HPV1a E7 fragment binders on microarrays, primary screen, biochemical, small-molecule microarray, residues 44-93, 635 nm fluorescence (AID 1108).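 Note: E7 fragment applied at 1 µg/mL in TBST for 1 h at 4 C; score combines spot fluorescence with its signal to noise ratio.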 The settings on record: small-molecule microarray binding, fluorescence 635 nm; higher = more signal.
A short description of experiment [2]: modulators of HCV replicon luciferase signal, primary screen, HCV replication inhibitor project, Huh7 cells, luciferase reporter (AID 1109).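 Note: huh7 hepatoma cells harbouring a luciferase neomycin HCV replicon reporter; luciferase luminescence as measure of HCV replicon replication; test concentration not given here.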 Conditions: 48 h, higher = more signal. Background: In antiviral work, replicon cells carry a viral genome segment that copies itself.
For experiment [3], the target named is Left-right determination factor 2 (Homo sapiens) (UniProt O00292). Kind of experiment: LEFTY2 binders on small-molecule microarrays, primary screen, biochemical, small-molecule microarray, 635 nm fluorescence scan (AID 1110). Conditions: LEFTY2 binding, higher = more signal.
Experiment [4] deals with Calmodulin-1 (Homo sapiens) (UniProt P0DP23). Kind of experiment: CALM1 binders on microarrays, EGTA buffer, profiling panel, biochemical, small-molecule microarray, Cy5-labelled CALM1 (AID 1111).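 Note: labelled calmodulin applied in Tris saline Tween buffer holding calcium plus EGTA and DTT.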 The settings on record: Cy5-CALM1 binding fluorescence, higher = more signal.
Experiment [5] shares this target. As to the kind of experiment: calcium-bound CALM1 binders on microarrays, profiling panel, artefact control for SMM control-protein annotation, biochemical, small-molecule microarray, Cy5-labelled CALM1, plus calcium (AID 1112).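 Note: score merges spot fluorescence with signal to noise from triplicate slides.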 The settings on record: Cy5-CALM1 binding fluorescence, higher = more signal.
Experiment [6] can be described thus: small-molecule microarray binders of probe aWnt5a, primary screen, biochemical, biotinylated probe, 635/667 nm fluorescence (AID 1113).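 Note: score merges 667 nm fluorescence intensity with signal-to-noise per printed feature.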 Conditions: higher = more signal.
A short description of experiment [7]: small-molecule microarray binders of probe aShh, primary screen, biochemical, biotinylated probe, 635/667 nm fluorescence (AID 1114).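 Note: probe is biotin-labelled aShh protein from a stem cell growth factor screen; measures binding of labelled protein to compounds printed on the slide; score merges feature fluorescence at 667 nm with signal-to-noise.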 The settings on record: higher = more signal.
A short description of experiment [8]: small-molecule microarray binders of probe aNog, primary screen, biochemical, biotinylated probe, 635/667 nm fluorescence (AID 1115).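 Note: probe is biotinylated aNog protein used at 0.15 µg/mL for 1 h at 4 C; z-score combines 667 nm fluorescence of each spot with its signal to noise.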 The settings on record: higher = more signal.
Experiment [9] deals with Torsin-1A-interacting protein 1 (Homo sapiens) (UniProt Q5JTV8). As to the kind of experiment: LAP1 binders from COS7 cell lysate, primary screen, small-molecule microarray, 635/667 nm fluorescence (AID 1116). Conditions: COS7-hLAP1 lysate binding, 635 nm fluorescence, higher = more signal.
For experiment [10], the target named is Alpha-bungarotoxin (Bungarus multicinctus) (UniProt P60615). Kind of experiment: alpha-bungarotoxin binders on microarray, profiling panel, artefact control for SMM control protein annotation, biochemical, small-molecule microarray, Alexa647 label, 635/667 nm fluorescence (AID 1117). The settings on record: alpha-BTX-A647 binding fluorescence, higher = more signal.
Alpha-bungarotoxin (Bungarus multicinctus), sequence (P60615 whole entry, looked up): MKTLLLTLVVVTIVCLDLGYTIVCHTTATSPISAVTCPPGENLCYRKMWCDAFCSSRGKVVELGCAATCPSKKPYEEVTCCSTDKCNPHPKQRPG

Torsin-1A-interacting protein 1 (Homo sapiens), sequence (Q5JTV8 whole entry, looked up): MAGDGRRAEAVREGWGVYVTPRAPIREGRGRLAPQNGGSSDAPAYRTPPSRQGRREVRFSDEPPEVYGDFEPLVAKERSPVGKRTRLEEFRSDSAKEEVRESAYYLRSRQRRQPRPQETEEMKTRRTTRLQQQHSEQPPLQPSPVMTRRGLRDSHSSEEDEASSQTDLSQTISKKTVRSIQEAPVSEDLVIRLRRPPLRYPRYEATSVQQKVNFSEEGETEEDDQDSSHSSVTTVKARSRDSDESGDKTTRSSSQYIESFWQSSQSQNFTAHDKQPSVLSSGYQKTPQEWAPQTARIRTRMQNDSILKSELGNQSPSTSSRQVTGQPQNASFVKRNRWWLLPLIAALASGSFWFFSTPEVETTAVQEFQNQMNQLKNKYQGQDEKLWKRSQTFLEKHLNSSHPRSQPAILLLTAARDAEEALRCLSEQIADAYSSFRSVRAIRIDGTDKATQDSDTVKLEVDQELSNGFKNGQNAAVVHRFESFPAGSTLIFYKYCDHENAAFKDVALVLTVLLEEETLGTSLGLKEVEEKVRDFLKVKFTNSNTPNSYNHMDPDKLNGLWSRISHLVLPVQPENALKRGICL
Left-right determination factor 2 (Homo sapiens), sequence (O00292 whole entry, looked up): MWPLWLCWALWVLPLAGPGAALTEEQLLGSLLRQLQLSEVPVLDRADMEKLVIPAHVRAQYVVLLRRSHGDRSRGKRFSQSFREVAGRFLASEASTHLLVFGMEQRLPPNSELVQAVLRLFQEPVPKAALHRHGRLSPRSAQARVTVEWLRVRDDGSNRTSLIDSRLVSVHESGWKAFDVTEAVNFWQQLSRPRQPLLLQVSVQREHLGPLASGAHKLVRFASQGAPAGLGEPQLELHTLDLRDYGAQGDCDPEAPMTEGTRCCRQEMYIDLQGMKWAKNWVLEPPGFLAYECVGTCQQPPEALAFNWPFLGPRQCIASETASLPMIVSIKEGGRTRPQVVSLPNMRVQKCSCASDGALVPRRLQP

As to `C=CCC(OC(C)=O)[C@@H]1[C@@H](N(Cc2cc3ccccc3o2)C(=O)c2ccc(-c3ccccc3)cc2)c2cc(OCCCO)ccc2N1C(=O)c1ccc2ccccc2c1` (stereo not given in full), the composite z-score in experiment [1] is 0.143; in experiment [3], 0.0403; in experiment [4] it was 0.137; in [5] it was 0.185; in experiment [6], -0.0398; in experiment [7] it was 0.0048. The figures for the composite z-score in experiment [8], in experiment [9] and in experiment [10] were -0.466, 0.612 and 0.264, respectively. This compound showed a z-score in [2] of -1.48.
As to `COc1ccc(NC(=O)O[C@H]2[C@H](OC(=O)Nc3ccccc3)[C@H](OC(=O)Nc3ccccc3)[C@@H](OC)O[C@@H]2CO)cc1`, the composite z-score in experiment [1] was 1.25; in experiment [3], 0.249; in [4], 0.692; in experiment [5], -0.17; in experiment [6], 0.161; in experiment [7], 0.163. For the same compound, the composite z-score is -0.413 in experiment [8], 0.634 in experiment [9] and 1.12 in experiment [10]. In addition, in experiment [2], the z-score was -2.76.
For the compound `CCOC(=O)C[C@H]1[C@H](OC(=O)c2cc3ccccc3oc2=O)[C@@H](NC(=O)Cc2ccc(OC)cc2)c2cc(OCCCO)ccc2N1C(=O)c1ccc2ccccc2n1`, the composite z-score in [1] was 0.178; in experiment [3], 0.774; in experiment [4], -0.0597; in experiment [5] it was -0.399; in [6] it was 0.0257; in experiment [7], -0.214. Besides, the composite z-score in [8] amounted to 0.0023; in [9] it was 0.514; in experiment [10], 0.26. In experiment [2], this compound registered a z-score of -0.664.
For the compound `CCOC(=O)C[C@H]1[C@H](OC(=O)c2ccccc2-c2ccccc2)[C@@H](NC(=O)C2CCCCC2)c2cc(OCCCO)ccc2N1C(=O)Cc1ccc(OC)cc1`, the composite z-score in experiment [1] is -0.312; in [3], -0.0221; in [4] it was -0.0561; in experiment [5], -0.326; in [6], -0.12; in experiment [7], -0.2. Moreover, the results for the composite z-score in experiment [8], in [9] and in experiment [10] were -0.136, 0.3 and -0.0654, respectively. For the same compound, the z-score in [2] was -1.44.
For the compound `COCCOC(=O)N1C(=O)[C@@]2(c3ccccc31)[C@H](C(=O)N1CCN(c3ncccn3)CC1)[C@H]1C(=O)O[C@H](c3ccccc3)[C@H](c3ccccc3)N1[C@@H]2c1ccc(O)cc1`, the composite z-score in experiment [1] is 0.97; in experiment [3], 0.256; in experiment [4], 0.949; in experiment [5], 0.166; in experiment [6], -0.0735; in [7], 0.191. Also, the composite z-score in [8] worked out at 0.893; in experiment [9], 0.482; in experiment [10], 1.72. Besides, in experiment [2], the z-score is -1.57.
With `CN(C)C(=O)C1N=C(c2ccc(OCCCO)cc2)N(c2ccccc2)O1` (stereo not given), the composite z-score in experiment [1] is 1.41; in experiment [3], 1.28; in experiment [4], 1.21; in experiment [5], -0.0846; in experiment [6], -0.0486; in experiment [7] it was -0.0733. Further, the composite z-score in experiment [8] is -0.461; in [9], 0.81; in [10], 0.741. Besides, the z-score in [2] was -0.842.
Consider `COc1ccc([Si](C)(C)[C@@H]2[C@@H](CC(=O)N(CCO)Cc3ccccc3)O[C@]3(C(=O)N(c4ccccc4)c4ccccc43)[C@H]2C)cc1`, for which the composite z-score was 1.33 in experiment [1]; 0.739 in experiment [3]; 0.545 in experiment [4]; 0.0061 in experiment [5]; -0.0559 in experiment [6]; -0.135 in experiment [7]. Moreover, the values for the composite z-score in [8], in [9] and in experiment [10] were -0.495, 0.395 and 0.883, respectively. The same compound showed a z-score in experiment [2] of -4.59.
With `COc1cc(OC)c(C(O)C2C=CC3C(=O)N(C)C(=O)C3N2NC(=O)OC(C)(C)C)cc1Br` (stereo not given), the composite z-score was found to be 1.45 in experiment [1]; 0.469 in experiment [3]; 1.74 in [4]; 0.767 in experiment [5]; 0.302 in experiment [6]; 0.551 in experiment [7]. For the same compound, the composite z-score worked out at 1.71 in experiment [8], 1.26 in experiment [9] and 1.85 in [10]. This compound also gave a z-score in experiment [2] of -0.706.
As to `COCCOC(=O)N1C(=O)[C@@]2(c3cc(C#Cc4ccc(OC)cc4)ccc31)[C@H](C(=O)Nc1nc3ccccc3s1)[C@H]1C(=O)O[C@H](c3ccccc3)[C@H](c3ccccc3)N1[C@@H]2c1ccc(O)cc1`, the composite z-score in experiment [1] is 1.38; in experiment [3] it was 0.631; in [4], 0.876; in experiment [5] it was -0.138; in experiment [6] it was 0.0559; in [7], 0.314. Further, the composite z-score in [8] was -0.376; in experiment [9], 0.37; in experiment [10] it was 1.34. The z-score in experiment [2] is -0.841.
In the case of `COc1ccc(C#Cc2ccc3c(c2)[C@]2(C(=O)N3)[C@H](c3ccc(O)cc3)N3[C@H](c4ccccc4)[C@H](c4ccccc4)OC(=O)[C@H]3[C@@H]2C(=O)O)cc1`, the composite z-score in [1] was 1.19; in experiment [3], -0.172; in [4], 0.69; in experiment [5] it was 0.805; in experiment [6], 0.0293; in experiment [7], -0.315. Besides, the composite z-score is 1.49 in [8], 0.684 in experiment [9] and -0.0251 in experiment [10]. In experiment [2], this compound came in with a z-score of -0.327.
For the compound `C=C(/C(=C/C[C@@H](OC(C)=O)c1cccc(OCCO)c1)c1cc(C(=O)OC)ccc1OC)C(C)C`, the composite z-score in experiment [1] is 0.522; in experiment [3], 0.256; in [4], -0.343; in experiment [5], -0.563; in [6] it was -0.221; in experiment [7], -0.221. Moreover, the composite z-score was -0.223 in [8], 0.189 in experiment [9] and 0.215 in [10]. This compound returned a z-score in experiment [2] of -1.53.
On to `C[C@H]1NC(=O)[C@@]23C(=O)N[C@@H](Cc4ccccc4)C2[C@H](C)[C@@]2(C)O[C@H]2C3/C=C/C/C=C\CNC(=O)[C@H](Cc2ccccc2)NC1=O` (stereo not given in full), for which the composite z-score was 0.395 in [1]; 0.154 in experiment [3]; 0.15 in experiment [4]; -0.849 in experiment [5]; -0.0445 in experiment [6]; -0.0533 in experiment [7]. The composite z-score in [8] is -0.196; in experiment [9], -0.285; in [10] it was 0.107. Besides, in [2], the z-score is -1.02.
`C=CC[C@@]1(C(=O)N2CCOCC2)N=C(c2ccc(OCCCO)cc2)O[C@@H]1c1ccccc1CN=[N+]=[N-]`: the composite z-score in experiment [1] is 1.44; in experiment [3], 0.898; in experiment [4], 1.9; in [5], 0.365; in [6] it was 0.0998; in [7] it was 0.191. The composite z-score in [8] is -0.333; in [9] it was 1.72; in experiment [10] it was 0.943. Besides, the z-score in experiment [2] was -2.04.
As to `CCCCCCc1nc(-c2cc(C)c(OC)c(C)c2)c(C)c2c1[Si](C(C)C)(C(C)C)OC2`, the composite z-score in experiment [1] was -0.226; in experiment [3], -0.0571; in experiment [4], -0.357; in experiment [5], 0.34; in experiment [6], -0.0445; in experiment [7], 0.184. For the same compound, the values for the composite z-score in [8], in [9] and in [10] were 0.116, -0.116 and -0.0116, respectively. The same compound returned a z-score in [2] of 0.791.
On to `O=C1O[C@H](c2ccccc2)[C@H](c2ccccc2)N2[C@H]1[C@@H](C(=O)Nc1nc3ccccc3s1)[C@]1(C(=O)Nc3ccc(C#CC4(O)CCCCCC4)cc31)[C@H]2c1ccccc1OCCO`, for which the composite z-score in [1] is 1.37; in experiment [3], 0.561; in [4] it was 1.04; in [5] it was -0.243; in experiment [6] it was 0.0068; in experiment [7] it was 0.0469. In addition, the figures for the composite z-score in [8], in [9] and in experiment [10] were 0.345, 1.34 and 0.0934, respectively. Also, the z-score in [2] was -2.69.
As to `O=C1OCCC/C=C\[C@H]2OC34C=CCN(CCN5CCOCC5)C(=O)[C@H]3N(CCCCCCO)C(=O)[C@@H]4C12` (stereo not given in full), the composite z-score in experiment [1] was -0.776; in [3], -0.311; in experiment [4], -0.523; in experiment [5], -0.909; in [6], -0.18; in [7], -0.0553. In addition, the composite z-score in experiment [8] was -0.103; in experiment [9] it was 1.52; in experiment [10], -0.162. The compound further yielded a z-score in experiment [2] of 0.857.
Regarding `O=C1C[C@@](C(=O)NCCN2CCOCC2)(c2ccc([N+](=O)[O-])cc2)[C@@H](c2ccc(CO)cc2I)N1C1CCCCC1`, the composite z-score in [1] was 1.18; in [3], 0.369; in experiment [4], -0.413; in experiment [5] it was -0.173; in experiment [6], -0.0445; in [7], 0.0611. The composite z-score in [8] was found to be 0.079; in experiment [9] it was 0.646; in experiment [10] it was 1.43. This compound had a z-score in experiment [2] of -2.66.
